Bioassay records: PubChem BioAssay, National Center for Advancing Translational Sciences (NCATS)
Rows were chosen to be rich in hits. Some 1% of all compounds tested hit in one or more screens of this group.
L3MBTL1 inh-1: qHTS Assay for the Inhibitors of L3MBTL1 | AlphaScreen L3MBTL1–H3K9me1 peptide binding | Potency, µM (series often up to 57.1 µM), inactives show top-dose activity, negative = inhibition, actives largely listed as inhibitors | 230,000 compounds, 0.66% hits | AID 485360, 2010; also: % is scaled to controls: 0 for no effect and ±100 for the full control effect; nearly all actives have a fitted effect of over 60% in size
Target sequence (Q9Y468 whole entry, looked up): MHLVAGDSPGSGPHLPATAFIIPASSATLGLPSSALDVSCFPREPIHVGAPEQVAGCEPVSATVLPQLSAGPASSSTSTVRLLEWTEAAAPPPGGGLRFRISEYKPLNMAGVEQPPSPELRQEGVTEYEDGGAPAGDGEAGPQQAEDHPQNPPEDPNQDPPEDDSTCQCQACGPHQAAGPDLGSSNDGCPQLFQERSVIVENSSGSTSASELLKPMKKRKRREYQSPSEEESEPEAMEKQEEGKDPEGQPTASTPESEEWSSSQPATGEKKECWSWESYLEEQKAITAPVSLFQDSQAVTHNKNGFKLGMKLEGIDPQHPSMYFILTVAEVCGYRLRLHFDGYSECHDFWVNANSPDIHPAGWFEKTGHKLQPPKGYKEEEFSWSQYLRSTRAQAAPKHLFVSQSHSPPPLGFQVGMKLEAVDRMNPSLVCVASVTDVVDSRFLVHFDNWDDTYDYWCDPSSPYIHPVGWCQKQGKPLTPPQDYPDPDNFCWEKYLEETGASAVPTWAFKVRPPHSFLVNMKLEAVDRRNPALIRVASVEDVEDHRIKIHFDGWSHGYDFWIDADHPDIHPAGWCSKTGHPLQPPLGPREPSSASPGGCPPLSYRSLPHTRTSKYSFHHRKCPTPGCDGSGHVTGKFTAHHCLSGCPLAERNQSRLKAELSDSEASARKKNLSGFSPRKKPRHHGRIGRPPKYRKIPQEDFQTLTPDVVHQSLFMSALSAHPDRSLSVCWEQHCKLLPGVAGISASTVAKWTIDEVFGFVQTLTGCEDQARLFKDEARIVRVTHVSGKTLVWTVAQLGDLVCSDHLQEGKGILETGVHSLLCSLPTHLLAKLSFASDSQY
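Displacement of a biotinylated histone H3(1-15) peptide monomethylated at Lys9 (75 nM) from L3MBTL1 (50 nM) was measured by AlphaScreen after a 30 min room-temperature compound incubation; cefsulodin titration served as intraplate control.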
WRN inhibitor: qHTS for Inhibitors of WRN Helicase. Potency, µM (series often up to 114 µM), for inactives: top-dose activity change, negative = inhibition, most hits filed as inhibitors. WRN helicase unwinding, fluorescent forked duplex, kinetic. 360,000 compounds, 0.46% hits. Bifunctional 3'-5' exonuclease/ATP-dependent helicase WRN (Homo sapiens), Q14191; also: % is scaled to controls: 0 for no effect and ±100 for the full control effect; nearly all actives have a fitted effect of over 55% in size
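Enzyme (20 nM final) and test compound sit together 15 min at room temperature before substrate addition. Substrate is a single-forked duplex oligonucleotide (100 nM) labelled with fluorophore and quencher, with 2 mM ATP; helicase unwinding raises red fluorescence, read kinetically.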
RECQ1 inh-1: qHTS Assay for Inhibitors of RecQ-Like Dna Helicase 1 (RECQ1); ATP-dependent DNA helicase Q1 (Homo sapiens), P46063; RECQ1 DNA unwinding, red fluorescence kinetic read; Potency, µM (highest dose often 57.3 µM), without a hit: at the highest dose activity, negative = inhibition, most hits filed as inhibitors; 240,000 compounds, 0.54% hits; AID 2549, 2010;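 also: plate controls were vehicle for no effect and no enzyme for full effect; nearly all actives have a fitted effect of over 30% in size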
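RECQ1T1 50 nM; forked duplex (20 bp + 30-nt ss tails) 200 nM, ATP 2 mM final; pH 8.0, 2 mM MgCl2, 2.5 ug/ml poly(dI-dC); 15 min compound preincubation; discontinuous kinetic read over 2 h at RT.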
BLM inh: qHTS Assay for Inhibitors of Bloom's syndrome helicase (BLM) | Potency, µM (series often up to 56.1 µM), without a hit: at the highest dose activity change, negative = inhibition, most hits filed as inhibitors | 350,000 compounds, 0.2% hits | recombinant BLM DNA unwinding, fluorescence dequenching | AID 2528, 2010;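 also: plate controls were vehicle for no effect and no enzyme for full effect; nearly all actives have a fitted effect of over 35% in size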
FEN1 inh-1: qHTS Assay for the Inhibitors of Human Flap endonuclease 1 (FEN1); AID 588795, 2011; Recombinant FEN1 flap cleavage, fluorescence, 15 min; 390,000 compounds, 0.35% hits; Potency, µM (highest dose often 114 µM), for inactives: at the highest dose activity change, negative = inhibition, most hits filed as inhibitors; P39748; also: % is scaled to controls: 0 for no effect and ±100 for the full control effect; nearly all actives have a fitted effect of over 65% in size
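Steps: FEN1 (10 nM) dispensed; compound added by pin tool; 15 min at room temperature; substrate added to 50 nM final; reads at 0 min and 15 min; data normalized and fitted (four-parameter Hill).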
APE1 inh: qHTS Assay for Inhibitors of the Human Apurinic/apyrimidinic Endonuclease 1 (APE1); AID 2517, 2012; Potency, µM (top dose mostly 65.8 µM), without a hit: at the top dose activity change, negative = inhibition, hits mostly inhibitors; 350,000 compounds, 0.35% hits; recombinant APE1, TAMRA/BHQ-2 abasic DNA cleavage fluorescence; DNA repair nuclease/redox regulator APEX1 (Homo sapiens), P27695;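 also: plate controls were vehicle for no effect and reference inhibitor for full effect; nearly all actives have a fitted effect of over 55% in size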
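Measures dequenching upon AP-site incision of a 5'-TAMRA/3'-BHQ-2 THF-containing duplex, 50 nM; human APE1 0.75 nM after 15 min room-temperature exposure to compound; kinetic three-point read at one-minute spacing.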
RECQ1 inh conf: Confirmation qHTS Assay for Inhibitors of RecQ-Like Dna Helicase 1 (RECQ1). shares compounds with RECQ1 inh-1. RECQ1 helicase DNA unwinding, fluorescence. Potency, µM (top dose mostly 229 µM), for inactives: top-dose activity change, negative = inhibition, actives largely listed as inhibitors. 610 compounds, 28% hits. AID 2708, 2010; also: % is scaled to controls: 0 for no effect and ±100 for the full control effect; nearly all actives have a fitted effect of over 45% in size
RECQ1 ADP FP: Counterscreen for RECQ1 Inhibitors: ADP Fluorescence Polarization Displacement Assay. shares compounds with RECQ1 inh-1. 530 compounds, 27% hits. AID 2711, 2010. Potency, µM (titrated, usually from 228 µM), without a hit: at the highest dose activity change, negative = inhibition, most hits filed as inhibitors. ADP fluorescence polarization displacement counterscreen; also: % is scaled to controls: 0 for no effect and ±100 for the full control effect; nearly all actives have a fitted effect of over 45% in size
RECQ1 inh-2: Confirmation qHTS Assay for Inhibitors of RecQ-Like Dna Helicase 1 (RECQ1) - Round 2 Cherry Picks | shares compounds with RECQ1 inh-1 | recombinant RECQ1 DNA unwinding, red fluorescence | Potency, µM (series often up to 119 µM), for inactives: at the highest dose activity, negative = inhibition, actives largely listed as inhibitors | 1,100 compounds, 15% hits | AID 504841, 2011; also: % is scaled to controls: 0 for no effect and ±100 for the full control effect; nearly all actives have a fitted effect of over 50% in size
L3MBTL1 inh-2: qHTS Assay for the Inhibitors of L3MBTL1: Hit Validation; L3MBTL1 methyl-lysine binding inhibition, biochemical qHTS; 500 compounds, 91% hits; shares compounds with L3MBTL1 inh-1; Potency, µM, actives largely listed as inhibitors; also: nearly all actives have a fitted effect of over 70% in size
AlphaScreen ctr2: qHTS Assay for the Inhibitors of L3MBTL1: Hit Validationin AlphaScreen Counterscreen; Potency, µM (top dose mostly 57.1 µM), for the others: top-dose activity change, negative = inhibition, actives largely listed as inhibitors; 500 tested, under 10 active; AlphaScreen counterscreen, signal inhibition; shares compounds with L3MBTL1 inh-1; also: 0% is about no effect
FEN1 inh-2: qHTS Assay for the Inhibitors of FEN1: Confirmatory Assay for Cherry-picked Compounds | Potency, µM, usual class: inhibitors | shares compounds with FEN1 inh-1 | FEN1 flap cleavage, TAMRA/BHQ2 fluorogenic DNA substrate | 880 compounds, 79% hits | AID 720498, 2013; also: nearly all actives have a fitted effect of over 60% in size
* marks the source's active call; other numbers are inactive results; ! = repeats disagree; [ ] = dose if it differs, or a comment. Calls follow the shape of the dose curve; as a rule, active = well fitted curve in the direction sought with a large enough effect; inconclusive = small, poorly fitted or top-dose-only effect, or another doubt; inactive = no such curve, though single readings can be large; an effect the other way counts as inactive or inconclusive. Potency is read from the fitted curve at half-maximal effect.

`Cc1cc(C)n2c(SC/C(O)=C(\C#N)c3nc4ccccc4[nH]3)nnc2n1` gave L3MBTL1 inh-1 16µM*, WRN inhibitor inconclusive, RECQ1 inh-1 inconclusive, BLM inh -27%, FEN1 inh-1 inconclusive, APE1 inh inconclusive, RECQ1 inh-2 inconclusive, L3MBTL1 inh-2 6* and AlphaScreen ctr2 -20%.
`O=C1C=C(Nc2ccc(O)cc2)CC(c2ccco2)C1` (stereo not given) gave L3MBTL1 inh-1 inconclusive, WRN inhibitor -2%, RECQ1 inh-1 6%, BLM inh -2%, FEN1 inh-1 9% and APE1 inh -1%.
O=C(O)CCC(=O)Nc1nc2nccc(-c3ccccc3)n2n1 was read as L3MBTL1 inh-1 -18%, WRN inhibitor -1%, RECQ1 inh-1 -25%, BLM inh 9%, FEN1 inh-1 3%, APE1 inh inconclusive, RECQ1 inh conf inconclusive and RECQ1 ADP FP -2%.
For CC1=NN(c2ccc(Cl)cc2)C(=O)C1C(c1cccc(O)c1)c1c(C)[nH]n(-c2ccc(Cl)cc2)c1=O (stereo not given) the results were L3MBTL1 inh-1 -21%, WRN inhibitor inconclusive, RECQ1 inh-1 3%, BLM inh -4%, FEN1 inh-1 -30% and APE1 inh -4%.
`C=C1c2cccc(O)c2C(O)=C2C(=O)[C@]3(O)C(O)=C(C(N)=O)C(=O)[C@@H](N(C)C)[C@@H]3[C@@H](O)[C@H]12` gave L3MBTL1 inh-1 0.89µM*, WRN inhibitor inconclusive, RECQ1 inh-1 7.9µM*, BLM inh -11%, FEN1 inh-1 inconclusive, APE1 inh 2.5µM*, RECQ1 inh conf inconclusive, RECQ1 ADP FP 7.1µM*, RECQ1 inh-2 -7% and FEN1 inh-2 34*.
Screening CC(C)Nc1ccc(Nc2ccnc3cc4ccccc4cc23)cc1 returned L3MBTL1 inh-1 14µM*, WRN inhibitor 35µM*, RECQ1 inh-1 22µM*, BLM inh inconclusive, FEN1 inh-1 25µM*, APE1 inh inconclusive, RECQ1 inh conf 22µM*, RECQ1 ADP FP 37%[91.9 µM], L3MBTL1 inh-2 21*, AlphaScreen ctr2 1% and FEN1 inh-2 24*.
`COc1cccc(-n2c(SCc3cc(=O)oc4cc(O)c(O)cc34)nc3ccccc3c2=O)c1` gave L3MBTL1 inh-1 32µM*, WRN inhibitor 28µM*, RECQ1 inh-1 25µM*, BLM inh 10µM*, FEN1 inh-1 50µM*, APE1 inh 10µM*, RECQ1 inh-2 13µM* and FEN1 inh-2 27*.
Cc1ccc(-n2c(Cc3cccn3C)nnc2SCC(=O)N2CCc3ccccc32)cc1 was read as L3MBTL1 inh-1 0%, WRN inhibitor -2%, RECQ1 inh-1 0.22µM*, BLM inh -17%, FEN1 inh-1 -17%, APE1 inh 9%, RECQ1 inh conf 17%[114 µM], RECQ1 ADP FP 14%[91.9 µM] and RECQ1 inh-2 -9%.
`COc1ccc(OC)c(Nc2nc(NCCCN(C)C)nc(N)c2[N+](=O)[O-])c1` gave L3MBTL1 inh-1 -12%, WRN inhibitor 35µM*, RECQ1 inh-1 inconclusive, BLM inh inconclusive, FEN1 inh-1 13µM*, APE1 inh inconclusive, RECQ1 inh-2 inconclusive and FEN1 inh-2 48*.
For Cc1c(Cl)cccc1NS(=O)(=O)c1ccc2c(c1)C1C=CCC1C(c1ccc(C(=O)O)cc1)N2 (stereo not given) the results were L3MBTL1 inh-1 7.9µM*, WRN inhibitor 32µM*, RECQ1 inh-1 28µM*, BLM inh inconclusive, FEN1 inh-1 25µM*, APE1 inh -10%, RECQ1 inh-2 inconclusive and FEN1 inh-2 60*.
Nc1nc(Nc2ccccc2F)sc1C(=O)c1ccc(Cl)cc1 was read as BLM inh -10% and FEN1 inh-1 -22%.
`CC(=O)N(c1ccccc1C)C1CCCC1` gave L3MBTL1 inh-1 8%, WRN inhibitor -15%[57.1 µM], RECQ1 inh-1 -1%, BLM inh 1%, FEN1 inh-1 2% and APE1 inh 3%.
c1coc(-c2nnc3sc(Cc4cccs4)nn23)c1 was read as WRN inhibitor 45µM*, RECQ1 inh-1 inconclusive, BLM inh -27%, FEN1 inh-1 56µM*, APE1 inh 25µM* and RECQ1 inh-2 inconclusive.
Screening N#Cc1c(-c2ccco2)cc(-c2ccccc2)[nH]c1=O returned WRN inhibitor -26%[11.6 µM], RECQ1 inh-1 22µM*, BLM inh inconclusive, FEN1 inh-1 -31%, APE1 inh 32µM*, RECQ1 inh conf inconclusive, RECQ1 ADP FP inconclusive and FEN1 inh-2 76*.
